Test results reported in PubChem BioAssay AID652053 (Broad Institute, 2013).
The whole screen tested about 1,300 compounds, of which about 930 (72%) were called active.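 The calls were made as follows: active = fitted curve reaches 40% activation signal increase at or below the top valid tested concentration in every replicate test; inconclusive = replicate tests disagree in their calls; inactive = all replicate tests inactive, including effects opposite the expected signal rise.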 The set was probably picked from earlier hits. These entries were drawn from the full list. Results with a measured potency or affinity are listed apart.

Experiment: miR-122 inhibitors in Huh7 reporter cells, dose response, cell-based, Huh7 psiCHECK-miR122, Renilla luciferase, cherry-pick (AID 652053)
Settings: 48 h; series mostly up to 35 µM; activation (miR-122 inhibition): at the top concentration

Activation (miR-122 inhibition), inactive:
CCC(C)(C)n1nnnc1C(c1ccc(C)cc1)N1CCC(C)CC1 (stereo not given) 43.4%, C[C@H](CO)N1C[C@H](C)[C@H](CN(C)C(=O)Nc2cccc3ccccc23)Oc2ccc(NC(=O)Nc3cccc4ccccc34)cc2CC1=O 1.72% [at 30 µM], C[C@@H]1CN([C@@H](C)CO)C(=O)Cc2cc(NC(=O)Nc3ccc(C(F)(F)F)cc3)ccc2O[C@H]1CN(C)C(=O)Nc1cccc2ccccc12 5.54%, C[C@@H]1CN([C@H](C)CO)C(=O)Cc2cc(NC(=O)Nc3cccc4ccccc34)ccc2O[C@H]1CN(C)C(=O)Nc1cccc2ccccc12 11.5%, C[C@H]1CN([C@@H](C)CO)C(=O)Cc2cc(NC(=O)Nc3ccc(C(F)(F)F)cc3)ccc2O[C@@H]1CN(C)C(=O)Nc1cccc2ccccc12 -2.04% [at 30 µM], C[C@H](CO)N1C[C@H](C)[C@H](CN(C)C(=O)Nc2cccc3ccccc23)Oc2ccc(NC(=O)Nc3ccc(C(F)(F)F)cc3)cc2CC1=O 14.9%, CN(C)S(=O)(=O)c1ccc2c(c1)nc(CCC(=O)NCC1CCCCC1)n2C 6.44%, O=C(COc1ccc2c(c1)C(=O)CC1(CCCCC1)O2)NCc1ccccc1 26.7%, CC1(C)N([O-])C(c2cccs2)=C[N+]1=O 16.7%, C[C@H]1CN([C@@H](C)CO)C(=O)Cc2cc(NC(=O)Nc3cccc4ccccc34)ccc2O[C@H]1CN(C)C(=O)NC1CCCCC1 -9.8%, C[C@@H]1CN([C@H](C)CO)S(=O)(=O)c2ccc(-c3ccccc3)cc2O[C@H]1CN(C)C(=O)C1CCCCC1 29.4%, C[C@@H]1CN([C@H](C)CO)S(=O)(=O)c2ccc(C3=CCCCC3)cc2O[C@@H]1CN(C)Cc1ccccc1 29.9%, COC(=O)C[C@H]1CC[C@@H]2[C@H](COc3ccc(NS(=O)(=O)c4ccc(C)cc4)cc3C(=O)N2C)O1 24.3%, O=C(c1ccccc1F)N1C[C@@H]2[C@H](c3ccccc31)[C@@H](CO)N2C(=O)c1ccc(F)cc1 23.6%, O=C(c1ccccc1F)N1C[C@H]2[C@@H](c3ccccc31)[C@H](CO)N2C(=O)c1cccnc1 -6.1%, O=C(c1ccccc1F)N1C[C@H]2[C@@H](c3ccccc31)[C@H](CO)N2C(=O)c1ccc(F)cc1 31.8%, COc1ccc(N2C(=O)c3cccc4c(N(C)CCO)ccc(c34)C2=O)cc1 4.97%, O=C(C[C@H]1CC[C@H]2[C@@H](COC[C@H](O)CN2C(=O)Nc2cccc(F)c2)O1)NCc1ccccc1F -10.4%, C[C@H](CO)N1C[C@H](C)[C@@H](CN(C)C(=O)Nc2cccc3ccccc23)Oc2c(NC(=O)C3CCOCC3)cccc2C1=O 14.9%, C[C@H](CO)N1C[C@H](C)[C@@H](CN(C)Cc2ccc(C(=O)O)cc2)Oc2c(NC(=O)C3CCOCC3)cccc2C1=O -4.85%, COC(=O)c1ccc(Cl)c(NC(C)=O)c1 -5.94%, COc1ccccc1CNC(=O)C[C@@H]1CC[C@@H]2[C@@H](COc3ccc(NC(C)=O)cc3C(=O)N2C)O1 4.88%, Cc1ccc(NC(=O)[C@@H]2CCCN2S(=O)(=O)c2ccccc2F)cc1S(=O)(=O)N1CCOCC1 32.9%, C[C@@H]1CN([C@H](C)CO)C(=O)Cc2cc(NC(=O)Nc3cccc4ccccc34)ccc2O[C@H]1CN(C)C(=O)NC1CCCCC1 -9.06%, Cc1cccc(OCCCC(=O)Nc2ccc(Cl)c(S(=O)(=O)N3CCOCC3)c2)c1 26.7%, COC(=O)c1cc(Br)ccc1NC(=O)Nc1ccccc1 -7.49%, COc1ccc2c(c1)C(C)=CC(C)(C)N2S(=O)(=O)c1ccc(Br)cc1 20.6%, C[C@H](CO)N1C[C@H](C)[C@H](CN(C)S(=O)(=O)c2ccc(Cl)cc2)Oc2ccc(N(C)C)cc2CC1=O -4.37%, C[C@H](CO)N1C[C@H](C)[C@H](CN(C)S(C)(=O)=O)Oc2ccc(N(C)C)cc2CC1=O 10.5%, C[C@H](CO)N1C[C@H](C)[C@H](CN(C)CC2CC2)Oc2ccc(N(C)C)cc2CC1=O -3.7%, CC(C)NC(=O)N(C)C[C@@H]1Oc2ccc(N(C)C)cc2CC(=O)N([C@H](C)CO)C[C@@H]1C -7.22%, CCCOC(=O)c1[nH]c2c(c1C)C(=O)CC(c1cccs1)C2 (stereo not given) 27.8%, Clc1ccc(CNc2nc(N3CCOCC3)nc(N3CCOCC3)n2)cc1 -7.36%, CCn1c(SCC(=O)Nc2ccc(N3CCOCC3)cc2)nnc1-c1ccc(OC)cc1 -11.1%, CC(C)N1C(=O)CC(Nc2ccc(N3CCOCC3)cc2)C1=O (stereo not given) 14.4%, COc1ccccc1CNC(=O)C[C@@H]1CC[C@H]2[C@H](COc3ccc(NC(=O)Nc4ccc(F)c(F)c4)cc3C(=O)N2C)O1 -26.4%, COc1ccccc1CNC(=O)C[C@@H]1CC[C@H]2[C@@H](COc3ccc(NC(=O)Nc4ccc(F)c(F)c4)cc3C(=O)N2C)O1 -26.3%, COCC(=O)Nc1ccc2c(c1)C(=O)N(C)[C@H]1CC[C@@H](CC(=O)O)O[C@H]1CO2 -2.08%, COCCNC(=O)C[C@@H]1CC[C@H]2[C@@H](COc3ccc(NC(C)=O)cc3C(=O)N2C)O1 9.45%, CCCNC(=O)C[C@@H]1CC[C@@H]2[C@H](COc3ccc(NC(=O)Nc4c(C)noc4C)cc3C(=O)N2C)O1 -2.46%, CC(C)C(=O)Nc1ccc2c(c1)C(=O)N(C)[C@H]1CC[C@@H](CC(=O)NCC3CC3)O[C@@H]1CO2 1.56% [at 30 µM], COc1ccccc1CNC(=O)C[C@H]1CC[C@H]2[C@H](COc3ccc(NC(=O)Nc4ccc(F)c(F)c4)cc3C(=O)N2C)O1 -21.2%, Cc1nc(Nc2nc(CSc3nc4ccccc4[nH]3)cc(=O)[nH]2)nc2ccccc12 19.8%, Cc1ccc2c(C)nc(Nc3nc(CSc4nc5ccccc5[nH]4)cc(=O)[nH]3)nc2c1 0.806%, Cc1ccc(-n2nnnc2SCC(=O)N2c3ccccc3NC(=O)C2(C)C)cc1 -3.77%, NC(=O)c1ccc(-n2nnnc2SCC(=O)c2ccc(O)c(O)c2)cc1 1.97%, O=C(C[C@H]1CC[C@@H]2[C@H](COC[C@H](O)CN2C(=O)C2CCCC2)O1)NCc1ccncc1 -9.04%, N#Cc1cnn2c1nc(N1CCCCC1)c1ccccc12 -9.38%, CCCCn1c(SCC(=O)Nc2nnc(CC)s2)nc2c1c(=O)n(C)c(=O)n2C -3.31%, CC(C)Cc1nnc(NC(=O)Cc2ccccc2[N+](=O)[O-])s1 13.4%
